# Test results published in PubChem BioAssay AID1159580 (chemical genetic matrix, 2015).
# Hit rate of the full screen: of about 5,500 compounds, about 2,000 (36%) were called active. Roughly 18% stayed inconclusive and do not appear here. The list shows a part of the results. A number with no mark means an inactive call. Rule as the data show it: active = normalized growth mostly below about 0.91 (no sharp cut-off); inconclusive = no clear call, values can overlap the other calls; inactive = mostly above about 0.92.
# Assay: chemical genetic growth profiling, strain panel (AID 1159580);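 also: tested at 20 µM; growth read once vehicle control cultures reached saturation at 30 °C; 1 = growth at the plate median or of vehicle wells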
# Conditions: S. cerevisiae deletion strains, growth OD
# [1] = locus YAR019C, strain CDC15, stronger effect = lower value
# [2] = locus YBL105C, strain PKC1, stronger effect = lower value
# [3] = locus YBR135W, strain CKS1, stronger effect = lower value
# [4] = locus YBR136W, strain MEC1, stronger effect = lower value
# [5] = locus YBR160W, strain CDC28, stronger effect = lower value
# [6] = locus YDL017W, strain CDC7, stronger effect = lower value
# [7] = locus YDL028C, strain MPS1, stronger effect = lower value
# [8] = locus YDL101C, strain DUN1, stronger effect = lower value
# [9] = locus YDL108W, strain KIN28, stronger effect = lower value
# [10] = locus YDL132W, strain cdc53, stronger effect = lower value
# [11] = locus YDL214C, strain PRR2, stronger effect = lower value
# [12] = locus YDR052C, strain DBF4, stronger effect = lower value
# [13] = locus YDR054C, strain cdc34, stronger effect = lower value
# [14] = locus YDR226W, strain ADK1, stronger effect = lower value
# [15] = locus YDR477W, strain SNF1, stronger effect = lower value
# [16] = locus YER123W, strain YCK3, stronger effect = lower value
# [17] = locus YER133W, strain GLC7, stronger effect = lower value
# [18] = locus YFL009W, strain cdc4, stronger effect = lower value
# [19] = locus YFL029C, strain CAK1, stronger effect = lower value
# [20] = locus YFR003C, strain YPI1, stronger effect = lower value
# [21] = locus YFR019W, strain FAB1, stronger effect = lower value
# [22] = locus YFR028C, strain CDC14, stronger effect = lower value
# [23] = locus YGR040W, strain KSS1, stronger effect = lower value
# [24] = locus YGR052W, strain FMP48, stronger effect = lower value
# [25] = locus YGR092W, strain DBF2, stronger effect = lower value
# [26] = locus YHR030C, strain SLT2, stronger effect = lower value
# [27] = locus YHR079C, strain IRE1, stronger effect = lower value
# [28] = locus YHR082C, strain KSP1, stronger effect = lower value
# [29] = locus YHR205W, strain SCH9, stronger effect = lower value
# [30] = locus YIL147C, strain SLN1, stronger effect = lower value
# [31] = locus YJL095W, strain BCK1, stronger effect = lower value
# [32] = locus YJL128C, strain PBS2, stronger effect = lower value
# [33] = locus YJL157C, strain FAR1, stronger effect = lower value
# [34] = locus YJR016C, strain ILV3, stronger effect = lower value
# [35] = locus YJR066W, strain TOR1 (second series), stronger effect = lower value
# [36] = locus YJR066W, strain TOR1, stronger effect = lower value
# [37] = locus YKL048C, strain ELM1, stronger effect = lower value
# [38] = locus YKL101W, strain HSL1, stronger effect = lower value
# [39] = locus YKL193C, strain SDS22, stronger effect = lower value
# [40] = locus YKL203C, strain TOR2, stronger effect = lower value
# [41] = locus YLR113W, strain HOG1, stronger effect = lower value
# [42] = locus YLR133W, strain CKI1, stronger effect = lower value
# [43] = locus YLR403W, strain SFP1, stronger effect = lower value
# [44] = locus YML070W, strain DAK1, stronger effect = lower value
# [45] = locus YMR001C, strain CDC5, stronger effect = lower value
# [46] = locus YMR205C, strain PFK2 (second series), stronger effect = lower value
# [47] = locus YMR277W, strain FCP1, stronger effect = lower value
# [48] = locus YNL006W, strain LST8, stronger effect = lower value
# [49] = locus YNL020C, strain ARK1, stronger effect = lower value
# [50] = locus YNL161W, strain CBK1, stronger effect = lower value
# [51] = locus YNL183C, strain NPR1, stronger effect = lower value
# [52] = locus YNL207W, strain RIO2, stronger effect = lower value
# [53] = locus YNL222W, strain SSU72, stronger effect = lower value
# [54] = locus YNL307C, strain MCK1 (second series), stronger effect = lower value
# [55] = locus YOL078W, strain AVO1, stronger effect = lower value
# [56] = locus YOL136C, strain PFK27, stronger effect = lower value
# [57] = locus YOR061W, strain CKA2, stronger effect = lower value
# [58] = locus YOR119C, strain RIO1, stronger effect = lower value
# [59] = locus YOR231W, strain MKK1, stronger effect = lower value
# [60] = locus YOR329C, strain SCD5, stronger effect = lower value
# [61] = locus YPL031C, strain PHO85, stronger effect = lower value
# [62] = locus YPL153C, strain RAD53, stronger effect = lower value
# [63] = locus YPL204W, strain HRR25, stronger effect = lower value
# [64] = locus YPL209C, strain IPL1, stronger effect = lower value
# [65] = locus YPL256C, strain CLN2, stronger effect = lower value
# [66] = locus YPR025C, strain CCL1, stronger effect = lower value
# [67] = locus YPR106W, strain ISR1, stronger effect = lower value
# [68] = locus YPR111W, strain DBF20, stronger effect = lower value
# [69] = strain NNK1, stronger effect = lower value
# [70] = strain TSCII, stronger effect = lower value
structure (smiles),measurement,setting,value
O=C1OC(c2ccccc2)=C/C1=C/c1ccccc1,normalized growth,[1],0.952
same,normalized growth,[2],0.953
same,normalized growth,[3],0.942
same,normalized growth,[4],0.953
same,normalized growth,[5],0.943
same,normalized growth,[6],0.95
same,normalized growth,[7],0.923
same,normalized growth,[8],0.966
same,normalized growth,[9],0.925
same,normalized growth,[10],0.96
same,normalized growth,[11],0.604 (active)
same,normalized growth,[12],0.969
same,normalized growth,[13],0.962
same,normalized growth,[14],0.944
same,normalized growth,[15],0.635 (active)
same,normalized growth,[16],0.869
same,normalized growth,[17],0.725
same,normalized growth,[18],0.961
same,normalized growth,[19],0.925
same,normalized growth,[20],0.956
same,normalized growth,[21],0.946
same,normalized growth,[22],0.948
same,normalized growth,[23],0.674 (active)
same,normalized growth,[24],0.353 (active)
same,normalized growth,[25],0.855
same,normalized growth,[26],0.506 (active)
same,normalized growth,[27],0.934
same,normalized growth,[28],0.522 (active)
same,normalized growth,[29],0.514 (active)
same,normalized growth,[30],0.955
same,normalized growth,[31],0.669
same,normalized growth,[32],1
same,normalized growth,[33],0.761
same,normalized growth,[34],0.954
same,normalized growth,[35],0.861
same,normalized growth,[36],0.461 (active)
same,normalized growth,[37],0.889
same,normalized growth,[38],0.797
same,normalized growth,[39],0.948
same,normalized growth,[40],0.614 (active)
same,normalized growth,[41],0.714 (active)
same,normalized growth,[42],0.843
same,normalized growth,[43],0.611 (active)
same,normalized growth,[44],0.892
same,normalized growth,[45],0.951
same,normalized growth,[46],0.843
same,normalized growth,[47],0.918
same,normalized growth,[48],0.956
same,normalized growth,[49],0.9
same,normalized growth,[50],0.945
same,normalized growth,[51],0.188 (active)
same,normalized growth,[52],0.951
same,normalized growth,[53],0.932
same,normalized growth,[54],0.95
same,normalized growth,[55],0.954
same,normalized growth,[56],0.914
same,normalized growth,[57],0.844
same,normalized growth,[58],0.519 (active)
same,normalized growth,[59],0.943
same,normalized growth,[60],0.961
same,normalized growth,[61],0.758
same,normalized growth,[62],0.798
same,normalized growth,[63],0.839
same,normalized growth,[64],0.947
same,normalized growth,[65],0.793 (active)
same,normalized growth,[66],0.945
same,normalized growth,[67],0.981
same,normalized growth,[68],0.964
same,normalized growth,[69],0.949
same,normalized growth,[70],0.93
NC(=O)c1ccc(OCC(O)CN2CC=C(c3ccc(F)cc3)CC2)cc1 (stereo not given),normalized growth,"locus YAL040C, strain CLN3, stronger effect = lower value",1.06
same,normalized growth,"locus YCL061C, strain MRC1 (second series), stronger effect = lower value",0.982
same,normalized growth,"locus YDR150W, strain NUM1, stronger effect = lower value",1.01
same,normalized growth,"locus YDR363W, strain ESC2, stronger effect = lower value",0.964
same,normalized growth,"locus YER002W, strain NOP16, stronger effect = lower value",1.01
same,normalized growth,"locus YMR263W, strain SAP30, stronger effect = lower value",0.98
same,normalized growth,"locus YMR307W, strain GAS1, stronger effect = lower value",0.998
same,normalized growth,"locus YNL128W, strain TEP1, stronger effect = lower value",1.01
same,normalized growth,"locus YNL175C, strain NOP13, stronger effect = lower value",1.03
same,normalized growth,"locus YNL197C, strain WHI3, stronger effect = lower value",1
same,normalized growth,"locus YNL224C, strain SQS1, stronger effect = lower value",1.01
same,normalized growth,"locus YNL322C, strain KRE1, stronger effect = lower value",0.962
same,normalized growth,"locus YOR083W, strain WHI5 (second series), stronger effect = lower value",1
same,normalized growth,"locus YPL055C, strain LGE1, stronger effect = lower value",0.98
COc1ccc(N=C2SCC(c3ccc(C)cc3)=NN2CCO)cc1,normalized growth,[1],0.975
same,normalized growth,[2],0.985
same,normalized growth,[3],0.979
same,normalized growth,[4],0.972
same,normalized growth,[5],0.982
same,normalized growth,[6],0.982
same,normalized growth,[7],0.971
same,normalized growth,[8],0.982
same,normalized growth,[9],0.981
same,normalized growth,[10],0.98
same,normalized growth,[11],0.975
same,normalized growth,[12],0.988
same,normalized growth,[13],0.979
same,normalized growth,[14],0.981
same,normalized growth,[15],0.958
same,normalized growth,[16],0.943
same,normalized growth,[17],0.971
same,normalized growth,[18],0.972
same,normalized growth,[19],0.964
same,normalized growth,[20],0.98
same,normalized growth,[21],0.985
same,normalized growth,[22],0.972
same,normalized growth,[23],0.961
same,normalized growth,[24],1.01
same,normalized growth,[25],0.947
same,normalized growth,[26],0.95
same,normalized growth,[27],0.968
same,normalized growth,[28],0.991
same,normalized growth,[29],0.987
same,normalized growth,[30],0.977
same,normalized growth,[31],0.973
same,normalized growth,[32],0.955
same,normalized growth,[33],0.979
same,normalized growth,[34],0.979
same,normalized growth,[35],0.925
same,normalized growth,[36],0.962
same,normalized growth,[37],0.997
same,normalized growth,"locus YKL067W, strain YNK1, stronger effect = lower value",0.971
same,normalized growth,[38],0.976
same,normalized growth,[39],0.975
same,normalized growth,[40],1.02
same,normalized growth,[41],0.915
same,normalized growth,[42],0.976
same,normalized growth,[43],0.976
same,normalized growth,[44],0.956
same,normalized growth,[45],0.984
same,normalized growth,[46],0.971
same,normalized growth,[47],0.978
same,normalized growth,[48],0.986
same,normalized growth,[49],0.983
same,normalized growth,[50],0.978
same,normalized growth,[51],0.941
same,normalized growth,[52],0.978
same,normalized growth,[53],0.972
same,normalized growth,[54],0.98
same,normalized growth,[55],0.977
same,normalized growth,[56],0.96
same,normalized growth,[57],0.983
same,normalized growth,[58],0.999
same,normalized growth,[59],0.963
same,normalized growth,[60],0.983
same,normalized growth,[61],0.969
same,normalized growth,[62],0.97
same,normalized growth,[63],0.961
same,normalized growth,[64],0.977
same,normalized growth,[65],0.946
same,normalized growth,[66],0.985
same,normalized growth,[67],0.979
same,normalized growth,[68],0.968
same,normalized growth,[69],0.983
same,normalized growth,[70],0.982
